Only some compounds are listed: those with a hit (about 19% of all), similar ones and a draw of the others.
DT40 TDP1 no CPT = qHTS for Inhibitors of human tyrosyl-DNA phosphodiesterase 1 (TDP1): qHTS in cells in absence of CPT; DT40 Tdp1-/- hTDP1 cells, no CPT, ATP luminescence, 48 h; Potency, µM (highest dose often 46.2 µM), for the others: top-dose activity change, negative = growth inhibition, most hits filed as inhibitors; AID 686978, 2013; 15% of 420,000 active; note: nearly all actives have a fitted effect of over 55% in size
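DT40 Tdp1-/-;hTDP1 cells, no CPT (DMSO vehicle only), 400 cells/well; compounds pin-transferred; ≥48 hr, 37 °C; CellTiter-Glo 30 min RT dark, luminescence read.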
KB-V1 cytotox = KB-V1 MDR subline cytotoxicity | Potency, µM (top dose mostly 46.1 µM), actives largely listed as cytotoxic | KB-V1 MDR cells viability, CellTiter-Glo, 72 h | 3.4% of 400,000 active; note: nearly all actives have a fitted effect of over 60% in size
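In this primary screen, KB-V1 cells overexpressing P-gp are incubated with library compounds (lowest to highest concentration) for 72 h at 37 degrees C before a luminescent ATP viability read.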
DT40 TDP1 CPT = DT40-hTDP1 cell growth loss with CPT; chicken DT40 Tdp1-/-;hTDP1 cells + 20 nM CPT, ATP luminescence, 48 h; Potency, µM (doses to about 46.2 µM), for inactives: at the top dose activity change, negative = growth inhibition, usual class: inhibitors; 12% of 420,000 active; AID 686979; note: nearly all actives have a fitted effect of over 55% in size
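Chicken DT40 Tdp1-/- cells stably complemented with human TDP1 were seeded at 400 cells/well in medium containing 20 nM camptothecin, exposed to pin-transferred compounds, and grown at 37 °C for at least 48 hr. Viability was read as ATP luminescence.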
KB-3-1 tox = KB-3-1 parental cell cytotoxicity; KB-3-1 viability, CellTiter-Glo ATP luminescence, 72 h; Potency, µM (top dose mostly 46.1 µM), hits mostly cytotoxic; 1.4% of 400,000 active; AID 1347075; note: nearly all actives have a fitted effect of over 60% in size
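Viability of parental KB-3-1 cells, measured by CellTiter-Glo luminescence, followed a 72 h incubation at 37 °C with pinned compounds in phenol-red-free DMEM containing 10% FBS.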
HT1080 IDH1KD tx = toxicity to HT-1080 IDH1 knockdown cells (counter line); 2% of 360,000 active; Potency, µM (top dose mostly 46.1 µM), for inactives: at the top dose activity, negative = toxicity, most hits filed as cytotoxic; HT-1080 IDH1 knockdown viability, ATP luminescence, 48 h;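 note: 0% = DMSO wells and -100% = cell-free medium wells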
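In this qHTS, HT-1080 cells depleted of IDH1 are exposed for 48 h at 37 °C to compound titrations. Toxicity is scored from CellTiter-Glo luminescence, with DMSO as full viability and medium alone as none.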
HT1080-NT tox = kills 2HG-producing HT-1080-NT fibrosarcoma cells | 1.6% of 360,000 active | AID 686970 | Potency, µM (highest dose often 46.1 µM), inactives show at the highest dose activity, negative = less viability, hits mostly cytotoxic | HT-1080-NT fibrosarcoma viability, CellTiter-Glo ATP luminescence, 48 h;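 note: NT is the 2HG producing partner of a matched IDH1 knockdown line; 0% = DMSO-treated cells and -100% = media-only wells without cells; nearly all actives have a fitted effect of over 55% in size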
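750 cells/well, RPMI + 5% FBS; 2 h settle, compound pin-transfer, 48 h at 37 degrees C. CellTiter-Glo 10 min RT, luminescence. Normalized to DMSO and media-only wells.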
* = called active by the depositor; i = inactive; ? = inconclusive; . = no result given; ! = not active in a repeat; [ ] = dose if it differs, or a comment. Calls come from the whole dose curve; as a rule, active = well fitted curve in the direction sought with a large enough effect; inconclusive = small, poorly fitted or top-dose-only effect, or another doubt; inactive = no such curve, though single readings can be large; an effect the other way counts as inactive or inconclusive. Unless noted, % is set by controls: 0 for no effect and ±100 for the full control effect; potency is the fitted concentration of half-maximal effect.

SMILES | DT40 TDP1 no CPT | KB-V1 cytotox | DT40 TDP1 CPT | KB-3-1 tox | HT1080 IDH1KD tx | HT1080-NT tox
COc1ccc(S(=O)(=O)N(CC(=O)N2CCOCC2)Cc2ccccc2)cc1C | -26% | 2.9µM* | -14% | i | -20% | 0%
CCCc1n[nH]c(=O)c2c1nnn2Cc1ccccc1 | 1% | i | -9% | i | -2% | 2%
Cc1cc(Nc2cccc(Cl)c2)nc2ccc(NC(=O)c3cncc(Br)c3)cc12 | 5.2µM* | ? | 4.6µM* | ? | . | .
COc1cc(-c2cccc(Cl)c2)cc2c1OCCN(C(=O)CCn1ccc(C)n1)C2 | ? | . | 1%[9.04 µM] | . | . | .
OC(c1ccc(F)cc1)c1nc(-c2csc3ccccc23)cs1 (stereo unspecified) | 26µM* | ? | 18µM* | i | -19% | ?
COc1ccc(NC(=O)Nc2ccc(F)cc2)cn1 | 7.3µM* | i | 16µM* | i | 11% | 7%
Cc1cc(C)c(CN2C(=O)c3ccccc3S(=O)(=O)c3ccc(C(=O)OCC4CCCO4)cc32)c(C)c1 (stereo unspecified) | ? | i | ? | i | . | .
Cc1cc(NC(=O)c2oc3ccccc3c2C)ccc1-n1cnnn1 | 23µM* | ? | 18µM* | i | 3% | ?
Cc1ccc(/C=N/N2CCN(c3ccccn3)CC2)cc1 | 6% | i | 1% | i | 14% | 11%
COc1ccc2cc(C(N)=O)c(=Nc3ccccc3)oc2c1 | 15µM* | i | ? | i | -2% | 17%
CCc1ccc(C2=NNC(=Nc3cccc(S(=O)(=O)N(C)C)c3)SC2)cc1 | 18µM* | ? | 21µM* | ? | ? | 21µM*
COC(=O)c1cccc(S(=O)(=O)N2CCC(n3nnc4cc(F)ccc43)CC2)c1 | -22% | 16µM* | -29% | i | -12% | -14%
CC(C)(C)c1ccccc1NC(=S)NCc1ccccc1 | 18µM* | i | ? | i | 9% | 6%
C#C[C@]1(O)CC[C@H]2[C@@H]3CCC4=C(CCC(=O)C4)[C@H]3CC[C@@]21C | 7.2µM* | 15µM* | ? | ? | 0% | -21%
COc1cccc(C2=Cc3ccc(F)cc3C(CC(C)=O)N2c2ccc(-c3cc(OC)c(OC)c(OC)c3)cc2)c1 (stereo unspecified) | -14% | i | -3% | i | 3% | 15%
Cc1ccc([N+](=O)[O-])c(OCCN2C(=O)NC(C)(C)C2=O)c1 | -18% | i | 1% | i | 3% | 1%
COc1ccc(SC[C@H](Cc2ccccc2)N2CC[C@@H](C(C)(C)C)CCC2=O)cc1 | ? | ? | 18µM* | ? | -5% | -2%
CN(C)Cc1ccccc1-c1nc(NCc2ccccc2)c2ccccc2n1 | 6.5µM* | . | 16µM* | . | . | .
COc1ccc(CCNC(=O)CCn2c(=O)c3cccn3c3ccc(F)cc32)c(OC)c1OC | 8.2µM* | i | 13µM* | i | 6% | 1%
Cc1ccc(C)c(N2CCN(CCCNC(=O)Cn3cc4c(n3)CCC(C)C4)CC2)c1 (stereo unspecified) | 15µM* | ? | 16µM* | i | 1% | 4%
O=C(CN1CCN(S(=O)(=O)N2CCCCC2)CC1)Nc1ccc(Br)cc1 | 16µM* | ? | ? | i | 8% | -8%
CC(C)(C)c1ccc(C(=O)NCC(c2cccs2)S(=O)(=O)c2cccs2)cc1 (stereo unspecified) | ? | i | ? | i | . | .
Cc1cc(C(=O)CSc2n[nH]c(N)n2)c(C)n1-c1cccc(F)c1 | ? | i | ? | i | ? | -28%
COC(=O)c1sc(NC(=O)c2ccc(Cn3cc(Cl)cn3)o2)c(C#N)c1C | ? | i | 16µM* | i | -3% | -9%
CC(=O)N1CCCc2ccc(NS(=O)(=O)c3ccc(C)c(C)c3)cc21 | ? | ? | 12µM*! | ? | -2% | -11%
SMILES | DT40 TDP1 no CPT | KB-V1 cytotox | DT40 TDP1 CPT | KB-3-1 tox | HT1080 IDH1KD tx | HT1080-NT tox
C[C@@H]1CN([C@H](C)CO)C(=O)c2cc(NC(=O)c3ccncc3)ccc2O[C@@H]1CN(C)C(=O)Nc1ccccc1 | -6% | i | 8% | i | 0% | 4%
Cc1nnc(N2CCN(c3cccc(Cl)c3)CC2)c2c1nnn2Cc1ccc(F)cc1 | ? | i | -30% | i | . | .
O=S(=O)(Nc1cccc(-c2ccc(N3CCOCC3)nn2)c1)c1ccc(F)cc1F | -20% | i | -25% | i | . | .
CCN(CC)S(=O)(=O)c1ccc(NC(=O)CN(c2ccccc2)S(=O)(=O)N(C)C)cc1 | . | ? | . | i | . | .
O=C(O)c1ccc(Cl)c(NC(=O)C2CCN(S(=O)(=O)c3cccs3)CC2)c1 | -10% | i | -7% | i | -5% | -6%
O=S(=O)(c1ccc(OCC(O)CNC23CC4CC(CC(C4)C2)C3)c(Cl)c1)N1CCOCC1 (stereo unspecified) | 16µM* | ? | ? | ? | 13µM* | 21µM*
CCC(Sc1nnc(C)n2c1cc1occc12)C(=O)Nc1ccccc1OC (stereo unspecified) | 21µM* | i | ? | i | . | .
Cn1c(SCC(=O)Nc2nc3ccccc3s2)nnc1-c1ccccc1 | -12% | i | -22% | i | -7% | -9%
O=C(NCC1CCCO1)C1CCN(S(=O)(=O)N2CCCC2)CC1 (stereo unspecified) | 4% | i | 0% | i | -5% | -14%
CN(Cc1ccccc1)CC(O)COc1ccc(CNCc2ccc(Cl)s2)cc1 (stereo unspecified) | 16µM* | i | ? | i | ? | 21µM*
CN1CCN(c2ccc(NC(=O)COc3ccccc3[N+](=O)[O-])cc2)CC1 | ? | ? | -2% | i | 5% | 1%
Cc1cc(C(=O)CSc2ncccn2)c(C)n1-c1cccc(F)c1 | ? | ? | -7% | i | 5% | 11%

Bioassay records deposited in PubChem by National Center for Advancing Translational Sciences (NCATS).
